Inconclusive results are not listed. For some assays here: Entries with a potency or affinity are not part of this list. Activity calls are given as the source filed them. Unless noted, how the calls were made is not given here.
Assays:
[1] = qHTS Assay for Identifying Gametocytocidal Compounds (AID 743244; active means well fitted curve in the direction sought with a large enough effect; an effect the other way counts as inactive or inconclusive; further: potency means the concentration at half of the fitted maximal effect;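 on max response: on the % scale 0 is the no-effect control and ±100 the full control effect; actives lower the fluorescent signal which means gametocytes are killed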); conditions: P. falciparum 3D7 stage III-V gametocytes, alamarBlue, 72 h; max response: stronger effect = lower value
How it was run: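 Late gametocytes (III–V), P. falciparum 3D7; 72 h drug, then 24 h alamarBlue; resazurin reduction read by fluorescence.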

[2] = Ebola virus entry assay, green fluorescence channel
[3] = qHTS profiling for inhibitors of Plasmodium falciparum (3D7) proliferation (AID 743322);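 further: infected erythrocytes exposed to compound for 72 h before lysis; 100% = DMSO vehicle wells and 0% = 0.29 µM artemisinin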; conditions: P. falciparum 3D7 proliferation; at 28.7 µM (top of the series)
How it was run: (§1)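 Parasite DNA was quantified by SYBR Green I fluorescence (ex 485, em 535 nm) after overnight lysis in saponin/Triton buffer at room temperature. Cultures at 0.3% parasitemia and 2.5% hematocrit were first exposed to compound for 72 h at 37 C; signals were normalised to artemisinin (0.29 uM) and vehicle wells.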

[4] = qHTS profiling for inhibitors of Plasmodium falciparum (DD2) proliferation (AID 743323); conditions: lower = more inhibition; at 28.7 µM (top of the series)
How it was run: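 Parasite DNA quantified by SYBR Green fluorescence (ex 485, em 535 nm) after saponin/Triton lysis and overnight dark incubation. Cultures: 0.3% parasitemia, 2.5% hematocrit, 72 h, 37 C; data scaled between DMSO and 0.29 uM artemisinin.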

[5] = qHTS profiling for inhibitors of Plasmodium falciparum (HB3) proliferation (AID 743324; active means well fitted curve in the direction sought with a large enough effect; an effect the other way counts as inactive or inconclusive;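 further: 100% = DMSO vehicle wells and 0% = artemisinin-treated control wells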); conditions: Plasmodium falciparum HB3 blood-stage proliferation; at 28.7 µM (top of the series)
How it was run: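 SYBR Green fluorescence (485 ex/535 em) of lysed cultures, incubated overnight at room temperature in the dark, quantifies parasite DNA. Infected erythrocytes at 0.3% parasitemia and 2.5% hematocrit were exposed 72 h; values normalized to DMSO and 0.29 uM artemisinin controls.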

[6] = qHTS profiling of the MIPE4 collection as inhibitors of Plasmodium falciparum (3D7) proliferation (AID 743344);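 further: scaled between DMSO vehicle wells and 0.29 µM artemisinin as full inhibition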; conditions: P. falciparum 3D7 in erythrocytes, SYBR Green DNA fluorescence, 72 h; at 28.5 µM (top of the series) unless noted
How it was run: as §1

[7] = qHTS profiling of the MIPE4 collection as inhibitors of Plasmodium falciparum (DD2) proliferation (AID 743345); conditions: P. falciparum Dd2 in erythrocytes, SYBR Green DNA, 72 h; at 28.5 µM (top of the series) unless noted
How it was run: as §1

[8] = qHTS profiling of the MIPE4 collection as inhibitors of Plasmodium falciparum (DD2) proliferation (Rep 2) (AID 743346); conditions: P. falciparum Dd2 in erythrocytes, SYBR Green DNA, 72 h; at 28.5 µM (top of the series) unless noted
How it was run: as §1

[9] = qHTS profiling of the MIPE4 collection as inhibitors of Plasmodium falciparum (HB3) proliferation (AID 743347);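 further: plate controls were DMSO vehicle wells for no effect and artemisinin wells for full effect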; conditions: P. falciparum HB3 in erythrocytes, SYBR Green DNA, 72 h; at 28.5 µM (top of the series) unless noted
How it was run: as §1
Wherever efficacy is given: 0% is about no effect.

## C#CCOC(C(=O)OCCN(C)C)(c1ccccc1)c1ccccc1
[1]
  max response: -0.509% (inactive)
[2]
  efficacy: 46% (inactive)

## CC[N+]1(C)CCCC(OC(=O)C(O)(c2ccccc2)c2ccccc2)C1 (stereo not drawn)
[1]
  max response: -8.23% (inactive)
[2]
  efficacy: 26% (inactive)

## O=C(O)C(=O)c1cn(Cc2ccccc2)c2ccc(-c3ccc(OC(F)(F)F)cc3)cc12
[1]
  max response: 14.9% (inactive)
[3]
  remaining parasite growth % (stronger effect = lower value): 110%
[4]
  activity, percent of control: 90.7%
[5]
  remaining proliferation (% of control), lower = more inhibition: 30.7%
[6]
  parasite growth, % of DMSO control: 222%
[7]
  parasite growth remaining, % of DMSO control (lower = more inhibition): 108%
[8]
  parasite growth, % of control (lower = inhibition): 77.4%
[9]
  growth, % of control: 506%

## COC1(CS(=O)c2ccccc2)CCN(CCc2c[nH]c3ccc(F)cc23)CC1 (stereo not drawn)
[3]
  remaining parasite growth % (stronger effect = lower value): 23.6%
[4]
  activity, percent of control: 44.5%
[5]
  remaining proliferation (% of control), lower = more inhibition: 10%
[6]
  parasite growth, % of DMSO control: 36.7%
[7]
  parasite growth remaining, % of DMSO control (lower = more inhibition): 55.9%
[8]
  parasite growth, % of control (lower = inhibition): 66.8%
[9]
  growth, % of control: 35.7%

## Cc1ccc2c(c1)C1CN(C)CCC1N2 (stereo not drawn)
[1]
  max response: -7.38% (inactive)
[2]
  efficacy: 62.7% (inactive)

## Clc1ccc(CCC(Cn2ccnc2)Sc2c(Cl)cccc2Cl)cc1 (stereo not drawn)
[1]
  Potency: 7.94 µM (active)
[2]
  efficacy: -22% (inactive)
